Screen size: about 290,000 compounds; about 3,300 (1.1%) were called active. Rule as the data show it: active = binding response below about 67% or above about 130%; inconclusive = no clear call, values can overlap the other calls; inactive = in between. The list comes from a sample in which actives are over-represented; it also holds similar structures and randomly drawn compounds.
Each molecule was assayed against Mitogen-activated protein kinase kinase kinase 2 (Homo sapiens) (UniProt Q9Y2U5) (assay: modulators of MEK5 binding to wildtype MEKK2, primary screen, biochemical, multiplex bead flow cytometry, Alexa488-MEK5 (AID 1531)). Conditions: Alexa488-MEK5 binding to MEKK2 WT, at 10 µM, actives lie on both sides.

Row | Structure (SMILES) | binding response (% of control)
1 | COc1cccc2sc(N(CCCN(C)C)C(=O)CCS(=O)(=O)c3ccccc3)nc12 | 105% (inactive)
2 | NC(=O)c1oc2ccccc2c1NC(=O)CS(=O)(=O)c1ccccc1 | 106% (inactive)
3 | CC(C)C[C@H](NC(=O)C1CCC(CNC(=O)[C@@H]2CCCN2C(=O)OC(C)(C)C)CC1)C(=O)O (stereo partly specified) | 103% (inactive)
4 | COc1ccc(NC(=O)C/C(C)=N/NC(=O)c2cnccn2)cc1Cl | 96% (inactive)
5 | O=C1CCNCCN1[C@H](CO)Cc1ccccc1 | 110% (inactive)
6 | CC(C)c1ccccc1OCC(O)CN(CC(O)COc1cccc2ccccc12)C(C)C (stereo unspecified) | 181% (active)
7 | CCc1nnc(SCc2cccc(F)c2)nc1CC | 103% (inactive)
8 | CN1CCN(c2ccc(S(=O)(=O)N3CCCCC3)cc2NC(=O)Cc2ccccc2F)CC1 | 106% (inactive)
9 | CC(=O)NCCC(=O)Nc1nc(-c2ccc3c(c2)OCCO3)cs1 | 109% (inactive)
10 | Cc1ccccc1Cn1c(=O)[nH]c2ccccc21 | 48% (inactive)
11 | COc1cccc2sc(N(CCCN(C)C)C(=O)C(c3ccccc3)c3ccccc3)nc12 | 178% (active)
12 | Cc1ccccc1C(OCC(O)CN1CCCCC1CCO)c1ccccc1 (stereo unspecified) | 121% (inactive)
13 | COc1ccccc1NC(=O)CN(c1ccccc1OC)S(=O)(=O)c1ccccc1 | 99% (inactive)
14 | COc1cc(/C=C2\SC(=S)N(Nc3ncc(C(F)(F)F)cc3Cl)C2=O)cc(OC)c1OC | 61% [inhibitor] (active)
15 | O=C(NCc1ccccc1)C1=C[C@@H](c2ccccc2)C[C@@H](OCCCCO)O1 | 101% (inactive)
16 | O=C(NCCCN1CCCCCC1)C1CC(=O)N(C2CCCC2)C1 (stereo unspecified) | 162% (active)
17 | OC(CNCc1ccc2c(c1)OCO2)COc1ccccc1 (stereo unspecified) | 93% (inactive)
18 | CC(C)c1ccc2oc(=O)cc(CN3CCN(Cc4ccccc4)CC3)c2c1 | 115% (inactive)
19 | CC(C)Oc1ccc(CN2CCC(n3nccc3NC(=O)c3cccnc3)CC2)cc1 | 142% (active)
20 | Cc1ccc2c(c1)N(CC(=O)N1CCC(O)CC1)C(=O)CO2 | 94% (inactive)
21 | CCOc1ccc2nc(N(CCN(C)C)C(=O)c3ccc4ccccc4c3)sc2c1 | 129% (inactive)
22 | COc1ccc(Cl)cc1NC(=O)NCC1CCN(Cc2ccccc2F)CC1 | 118% (inactive)
23 | CCS(=O)(=O)C1=NSC2=NC(=O)/C(=C\c3cc(C)n(-c4cccc(OC)c4)c3C)C(=N)N21 | 98% (inactive)
24 | c1ccc(CN2CCC(N=C3NN=C(c4ccc5c(c4)OCCO5)CS3)CC2)cc1 | 154% (active)

Row | Structure (SMILES) | binding response (% of control)
25 | CCN(C(=O)COc1ccc(C(=O)c2ccccc2)cc1)c1ccccc1 | 101% (inactive)
26 | COCCCNC(=S)N1CCN(c2nc(-c3cccc(OC)c3)cs2)CC1 | 95% (inactive)
27 | Cc1cc(C)c(NC(=O)c2oc3ccccc3c2COc2ccccc2)c(C)c1 | 100% (inactive)
28 | C[C@H]1CCC(=O)N([C@H](CSc2ccccc2)Cc2ccccc2)CC1 | 161% (active)
29 | CCc1ccc(S(=O)(=O)Nc2cc3c(cc2N2CCCCC2)n(C)c(=O)c(=O)n3C)cc1 | 101% (inactive)
30 | Clc1cccc(Cl)c1OCCOCCNCc1ccccc1 | 109% (inactive)
31 | Cn1c(SCc2nc3ccccc3s2)nnc1-c1ccc2c(c1)OCO2 | 30% [inhibitor] (active)
32 | COc1ccc(CCNC(=O)CCNS(=O)(=O)c2cc(Br)cnc2N)cc1OC | 106% (inactive)
33 | Cc1cc(NC(=O)COc2ccc(Cl)cc2Cl)n(CCC#N)n1 | 88% (inactive)
34 | C=CCOc1cccc(C2C(C(=O)c3ccc(C)o3)=C(O)C(=O)N2CCCn2ccnc2)c1 (stereo unspecified) | 98% (inactive)
35 | O=C(Nc1ccccc1Cl)NC1(C(=O)N2CCOCC2)CCCCC1 | 96% (inactive)
36 | O=C(NCCO)C(=O)NCC(c1ccc2c(c1)OCO2)N1CCN(c2ccc(F)cc2)CC1 (stereo unspecified) | 99% (inactive)
37 | CCCCc1nnc(NC(=O)CSc2nc(C)cc(=O)[nH]2)s1 | 99% (inactive)
38 | O=C(/C=C/c1ccccc1Cl)Nc1ccc(S(=O)(=O)Nc2ncccn2)cc1 | 92% (inactive)
39 | O=C(NCc1ccccc1)c1onc(CSc2ccncc2)c1C(=O)NCc1ccccc1 | 104% (inactive)
40 | CC(=O)Nc1cccc(OCC(=O)/C=C2\N(C)c3ccccc3C2(C)C)c1 | 63% [inhibitor] (active)
41 | O=C(NCCCN1CCN(c2ccc(F)cc2)CC1)Nc1ccc([N+](=O)[O-])cc1 | 140% (active)
42 | COC(=O)C(C)n1cnc2c(nnn2-c2ccc(F)cc2)c1=O (stereo unspecified) | 94% (inactive)
43 | CCOC(=O)c1ccc2[nH]c3c(c2c1)CCCC3NC=O (stereo unspecified) | 97% (inactive)
44 | CSc1ccc(S(=O)(=O)N2CCC(C(=O)NCc3ccncc3)CC2)cc1 | 105% (inactive)
45 | CCc1ccc(NC(=O)Cn2nnc(C(=O)NCc3ccc(OC)cc3)c2N)cc1 | 104% (inactive)
46 | COC(=O)CN1C(=O)[C@H]2[C@@H](/C=C/c3ccccc3)N3C(=O)CN(CC4CC4)C(=O)[C@@]3(Cc3ccccc3)[C@H]2C1=O | 104% (inactive)
47 | CCOC(=O)CSc1nc2ccc(C)cc2n2cnnc12 | 96% (inactive)
48 | Fc1ccccc1COc1cccc2cccnc12 | 110% (inactive)

Row | Structure (SMILES) | binding response (% of control)
49 | Cc1ccc(NS(=O)(=O)c2cc3c(cc2C)NC(=O)CO3)cc1 | 98% (inactive)
50 | CC(C)CCn1cnc2c1c(=O)n(CC(=O)NC(N)=O)c(=O)n2Cc1ccccc1 | 99% (inactive)
51 | COC(C[C@@H]1O[C@@H]1C(=O)[C@@H](C)OCc1ccccc1)OC | 97% (inactive)
52 | CCC1=Nc2cc(C(=O)NCCN3CCCC3)ccc2Sc2ccc(C)cc21 | 155% (active)
53 | COc1ccc(-c2ccc(CNCCCN3CCOCC3)o2)cc1Cl | 106% (inactive)
54 | Cc1cccc(C(=O)N2CCN(S(=O)(=O)N3CCCCC3)CC2)c1 | 108% (inactive)
55 | Cc1cc2oc3ccc(NCCC4CCCN4C)cc3c(=O)c2cc1C (stereo unspecified) | 135% (inactive)
56 | Cn1c(C(=O)N2CCCC(C(=O)NCc3ccccc3)C2)cc2sccc21 (stereo unspecified) | 102% (inactive)
57 | Cc1ccc2nc(N(CCN(C)C)C(=O)C3=COCCO3)sc2c1 | 113% (inactive)
58 | COc1ccccc1N1N=C(c2cccs2)CC1c1ccccc1 (stereo unspecified) | 93% (inactive)
59 | CCOC(=O)C1CCN(C(=O)Cn2nc(C)c3c(C)n(-c4ccccc4)nc3c2=O)CC1 | 101% (inactive)
60 | CCCCOc1ccc(C(=O)NCc2ccncc2)cc1 | 111% (inactive)
61 | CC(C)(C)Oc1ccccc1Nc1nc(NCCO)nc(N2CCCC2)n1 | 103% (inactive)
62 | CC(Sc1nc2cc(Cl)ccc2s1)C(=O)Nc1ccc2c(c1)OCO2 (stereo unspecified) | 78% (inactive)
63 | CCC1=NN2C(=N)/C(=C/c3cc(C)n(-c4ccccc4)c3C)C(=O)N=C2S1 | 98% (inactive)
64 | Cc1noc(C)c1S(=O)(=O)Nc1ccc(C(=O)O)cc1 | 100% (inactive)
65 | O=C(Nc1ccccc1)c1ccc2c(c1)OCCCO2 | 105% (inactive)
66 | COc1ccc(-n2nnnc2SCC(=O)Nc2ccccc2)cc1 | 104% (inactive)
67 | CCn1c(=N)n(CC(=O)c2cccc(OC)c2)c2ccccc21 | 96% (inactive)
68 | C#CCOCCOCCOCCNc1nc(N2CCN(C(=O)[C@H](CCCCN)n3cc([C@@H](N)C(C)CC)nn3)CC2)nc(N2CCN(C(=O)[C@H](Cc3ccc(O)cc3)n3cc([C@@H](N)C(C)CC)nn3)CC2)n1 (stereo partly specified) | 211% (active)
69 | CCCc1nnc(SCC(=O)N2C(C)CCCC2C)n1CC (stereo unspecified) | 812% (active)
70 | CC(=O)N1c2ccc(S(=O)(=O)N3CCC(C(=O)N4CCN(c5ccccc5)CC4)CC3)cc2CC1C (stereo unspecified) | 102% (inactive)
71 | Fc1ccc(-c2ccc(CNCc3ccccn3)o2)cc1Cl | 140% (active)
72 | O=C(CSc1nc(Nc2ccccc2)nc(N2CCOCC2)n1)Nc1cc(Cl)ccc1O | 99% (inactive)

Row | Structure (SMILES) | binding response (% of control)
73 | CCOc1ccc(N=C2SC(C(=O)O)CC(=O)N2C)cc1 (stereo unspecified) | 92% (inactive)
74 | O=C(NC1CCN(Cc2ccccc2)CC1)c1ccccc1F | 101% (inactive)
75 | CCOC(=O)/C=C/c1ccc(C(F)(F)F)cc1S(=O)(=O)NC(C)(C)C | 93% (inactive)
76 | O=C(CNC(=O)OCc1ccccc1)NC1CCCCNC1=O (stereo unspecified) | 100% (inactive)
77 | O=C(NCCCN1CCCCCC1)c1ccc(N2CCCC2=O)cc1 | 193% (active)
78 | Cc1ccc(N(CC(=O)NC2CCCCC2)C(=O)CCCC(=O)Nc2ccccn2)c(C)c1 | 105% (inactive)
79 | O=C(NCC(=O)N(c1ccccc1)C(C(=O)NCC1CCCO1)c1ccccc1)c1cccs1 (stereo unspecified) | 103% (inactive)
80 | Cc1ccc(NC(=O)COc2ccc(-n3ccnc3)cc2)cc1Cl | 153% (active)
81 | Cc1ccc2sc(N(CCN(C)C)C(=O)/C=C/c3cccs3)nc2c1C | 151% (active)
82 | CN1CCN(/N=C/c2ccc(-c3ccc([N+](=O)[O-])cc3)o2)CC1 | 103% (inactive)
83 | COC(=O)c1ccc2c(C(C)(C)O)c(C(C)(C)O)[nH]c2c1 | 88% (inactive)
84 | COc1ccc(CCn2c(NN=C3CCCC3)nc3c2c(=O)[nH]c(=O)n3C)cc1 | 39% [inhibitor] (active)
85 | O=C(NC1CCCC1)C(c1c(F)cccc1Cl)N(C(=O)c1csnn1)C1CC1 (stereo unspecified) | 95% (inactive)
86 | COc1ccccc1C(=O)Nc1ccnn1C1CCN(Cc2cnn(C)c2)CC1 | 88% (inactive)
87 | CCCC[C@@H]1CN=C(N)N1CCc1cccc(F)c1 | 107% (inactive)
88 | Cc1c(C)c2ccc(OCC(=O)N3CCN(c4cccc(Cl)c4)CC3)cc2oc1=O | 92% (inactive)
89 | CCc1nnc(NC(=O)CCN(c2ccc(C)cc2)S(=O)(=O)c2ccccc2)s1 | 108% (inactive)
90 | COC(=O)c1c(-c2ccsc2)oc2ccc(-c3cc(OC)c(OC)c(OC)c3)cc12 | 96% (inactive)
91 | CCCc1nn(C)c2c(=O)[nH]c(-c3cc(S(N)(=O)=O)ccc3OCC)nc12 | 105% (inactive)
92 | CCOC(=O)Cc1csc(NC(=O)CSc2ccc(Br)cc2)n1 | 109% (inactive)
93 | COc1ccc(-c2noc(CNC(=O)C(C)Oc3ccccc3)n2)cc1 (stereo unspecified) | 98% (inactive)
94 | CCCCN1C(N)=NC[C@@H]1Cc1ccccc1 | 100% (inactive)
95 | CC1CN(C(=O)CCC(=O)NCc2cccnc2)c2ccccc2O1 (stereo unspecified) | 103% (inactive)
96 | COc1ccc(C2CC(c3cccs3)=NN2c2ccc(F)cc2)cc1OC (stereo unspecified) | 88% (inactive)

Reference: PubChem BioAssay AID1531 (NMMLSC, 2009)
